For orientation: AC50 means the concentration giving half of the maximal activity seen.

Inconclusive results are not listed. The source made the active and inactive calls. The calls were made as follows, unless noted: active = hit-call score of the fitted dose curve at least 0.9, where 1 is the maximum; inconclusive = response in the unintended direction; inactive = score below 0.9.

Test system in the first assay: not listed separately
In words: Tanguay_ZF_120hpf_SWIM_legacy: (Legacy) Oregon State University Tanguay Lab 120 Hour Post-fertilization zebrafish Assay for Swim Bladder Malformation (AID 2283654).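 Also: swim bladder malformation in each larva scored yes or no under brightfield.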 Put shortly: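 Scoring is binary for swim bladder defects at 120 hpf, by brightfield inspection of zebrafish larvae. Embryos were exposed singly from 6 hpf after pronase dechorionation, at 28C with 0.64% DMSO; mortality excluded scoring.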
Regarding `CCCCN(CCCC)N=O`, the result was inactive.

With `c1cc2c3c(cccc3c1)CC2`, the compound was called inactive.

As to `Nc1ccc(Cl)cc1`, the result was inactive.

In the case of `CCCCN(CCCC)SN(C)C(=O)Oc1cccc2c1OC(C)(C)C2`, the result was inactive.

Take `O=[N+]([O-])c1ccccc1`: the outcome was inactive.

Regarding `[N-]=[N+]=[N-]`, the result was inactive.

As for `CCNc1nc(Cl)nc(NC(C)(C)C)n1`, the compound was called inactive.

As to `CCOC(=O)c1ccccc1C(=O)OCC`, the compound was called inactive.

Consider `ClC1=C(Cl)C2(Cl)C3C(Cl)C(Cl)CC3C1(Cl)C2(Cl)Cl` (centres undefined), for which the call was inactive.

In the case of `CCCN(CCC)c1c([N+](=O)[O-])cc(C(C)C)cc1[N+](=O)[O-]`, the compound was called inactive.

As to `c1ccc2c(c1)Nc1ccccc1S2`, the compound was called inactive.

Regarding `O=P(Oc1ccccc1)(Oc1ccccc1)Oc1ccccc1`, the call was inactive.

Regarding `CCCCc1ccccc1`, the outcome was inactive.

As for `O=C(O)C(Cl)Cl`, the outcome was inactive.

Test system in another assay: not listed separately
In words: Tanguay_ZF_120hpf_TRUN_legacy: (Legacy) Oregon State University Tanguay Lab 120 Hour Post-fertilization zebrafish Assay for Truncated Body (AID 2283655). In short, it runs like this: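 5D wild-type larvae; pronase dechorionation; static exposure 6→120 hpf, 28C; DMSO 0.64% final; 5uM trimethyltin chloride positive control. Readout: presence/absence of truncated body, analyzed relative to DMSO.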
In the case of `CCCCN(CCCC)N=O`, the result was inactive.

As for `O=[N+]([O-])c1ccc(Cl)c(Cl)c1`, the call was inactive.

`CCCCN(CCCC)SN(C)C(=O)Oc1cccc2c1OC(C)(C)C2`: the result was inactive.

As to `Cc1ccc([N+](=O)[O-])cc1C`, the call was inactive.

As for `O=[N+]([O-])c1ccccc1`, the compound was called inactive.

`CCNc1nc(Cl)nc(NC(C)(C)C)n1`: the compound was classed as inactive.

As for `CCOC(=O)c1ccccc1C(=O)OCC`, the outcome was inactive.

As for `OCC1CO1` (centres undefined), the compound was called inactive.

For the compound `CN(C)C(=O)Cl`, the compound was classed as inactive.

With `CCCN(CCC)c1c([N+](=O)[O-])cc(C(C)C)cc1[N+](=O)[O-]`, the compound was called inactive.

Take `O=P(Oc1ccccc1)(Oc1ccccc1)Oc1ccccc1`: the outcome was inactive.

As to `CCCCc1ccccc1`, the outcome was inactive.

With `O=C(O)C(Cl)Cl`, the outcome was inactive.

Test system in a further assay: not listed separately
In words: Tanguay_ZF_120hpf_NC_legacy: (Legacy) Oregon State University Tanguay Lab 120 Hour Post-fertilization zebrafish Assay for Notochord and Tail Malformation (AID 2283656). In short, it runs like this:
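Binary scoring of notochord distortion by brightfield microscopy; embryos dying were not scored. Wild-type Tropical 5D embryos, chorion removed, exposed singly and statically from 6 to 120 hpf, 28C, sealed, 0.64% DMSO.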
For `c1cc2c3c(cccc3c1)CC2`, the result was inactive.

`Nc1ccc(Cl)cc1`: the result was inactive.

As for `O=[N+]([O-])c1ccc(Cl)c(Cl)c1`, the call was inactive.

`CCCCN(CCCC)SN(C)C(=O)Oc1cccc2c1OC(C)(C)C2`: the outcome was inactive.

Regarding `Cc1ccc([N+](=O)[O-])cc1C`, the result was inactive.

On to `[N-]=[N+]=[N-]`, for which the call was inactive.

As for `CCNc1nc(Cl)nc(NC(C)(C)C)n1`, the outcome was inactive.

For `CN(C)C(=O)Cl`, the result was inactive.

For the compound `CCCN(CCC)c1c([N+](=O)[O-])cc(C(C)C)cc1[N+](=O)[O-]`, the outcome was inactive.

Consider `c1ccc2c(c1)Nc1ccccc1S2`, for which the result was inactive.

`c1nc[nH]n1`: the call was inactive.

As for `O=P(Oc1ccccc1)(Oc1ccccc1)Oc1ccccc1`, the compound was classed as inactive.

In the case of `O=C(O)C(Cl)Cl`, the compound was called inactive.

The subject of the next assay is Thyroperoxidase (TPO), gene 54314. In words: CCTE_Simmons_AUR_rTPO: CCTE's Amplex UltraRed Assay for Thyroperoxidase (TPO) Inhibition, Simmons Lab (AID 2283662).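 Also: potency for loss of signal meaning inhibition of peroxidase activity.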 In short, it runs like this:
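Endpoint is decreased Amplex UltraRed fluorescence after a 30-min, 37C reaction of rat thyroid microsomes with 300 uM H2O2. Eight test concentrations (5 nM–87.5 uM final) in 0.5% DMSO, three biological replicates each.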
For `CCCCc1ccc(O)cc1`, the concentration at half-maximal activity (AC50) was 0.51 µM (active).

On to `Nc1ccc(Cl)cc1`, for which the concentration at half-maximal activity (AC50) is 0.315 µM (active).

Take `CCCCN(CC)C(=O)SCCC`: the AC50 is 6.35 µM (active).

As to `c1ccc2c(c1)Nc1ccccc1S2`, the AC50 was 15 µM (active).

With `O=c1ssc(Cl)c1Cl`, the AC50 was 24.5 µM (active).

With `O=S1(=O)OCC2C(CO1)C1(Cl)C(Cl)=C(Cl)C2(Cl)C1(Cl)Cl` (centres undefined), the AC50 was 2.41 µM (active).

As to `O=S(=O)(c1ccc(O)cc1)c1ccc(O)cc1`, the AC50 was 32 µM (active).

Test system in another assay: not listed separately
The experiment in a line: CCTE_Simmons_CellTiterGLO_HEK293T: Viability Assessment in CCTE's Assays for Thyroperoxidase (TPO) Inhibition, Simmons Lab (AID 2283665).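 As to AC50: cells exposed to compound for 24 h before readout; actives reduce ATP signal below DMSO vehicle meaning cytotoxicity.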 Put shortly: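 Luciferase-coupled ATP content after 24 h exposure gives viability; 8-point series from 5 nM to 87.5 uM final in 0.5% DMSO. Human HEK293T cells, 1% FBS medium, three biological replicates, dichlone positive control.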
For `CCCCc1ccc(O)cc1`, the concentration at half-maximal activity (AC50) is 53.6 µM (active).

As for `Nc1ccc(Cl)cc1`, the compound was classed as inactive.

In the case of `[N-]=[N+]=[N-]`, the compound was classed as inactive.

Consider `CCCCN(CC)C(=O)SCCC`, for which the AC50 is 73.1 µM (active).

With `c1ccc2c(c1)Nc1ccccc1S2`, the concentration at half-maximal activity (AC50) is 9.57 µM (active).

Turning to `O=c1ssc(Cl)c1Cl`, the half-maximal activity concentration (AC50) was 53.8 µM (active).

As for `O=S1(=O)OCC2C(CO1)C1(Cl)C(Cl)=C(Cl)C2(Cl)C1(Cl)Cl` (centres undefined), the half-maximal activity concentration (AC50) was 28.5 µM (active).

Test system in another assay: not listed separately
The experiment in a line: Tanguay_ZF_120hpf_TR_legacy: (Legacy) Oregon State University Tanguay Lab 120 Hour Post-fertilization zebrafish Assay for Touch Response (AID 2283667). Put shortly:
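Binary touch-response endpoint in larvae at 120 hpf after static waterborne exposure from embryo stage (28°C, 0.64% DMSO vehicle, 5 uM trimethyltin chloride as positive control); embryos dead at 24 or 120 hpf excluded; fitted as gain versus DMSO.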
For the compound `CCCCN(CCCC)N=O`, the result was inactive.

`c1cc2c3c(cccc3c1)CC2`: the compound was classed as inactive.

Take `O=[N+]([O-])c1ccc(Cl)c(Cl)c1`: the compound was classed as inactive.

Turning to `CCCCN(CCCC)SN(C)C(=O)Oc1cccc2c1OC(C)(C)C2`, the compound was called inactive.

Consider `O=[N+]([O-])c1ccccc1`, for which the compound was called inactive.

On to `[N-]=[N+]=[N-]`, for which the outcome was inactive.

`CCNc1nc(Cl)nc(NC(C)(C)C)n1`: the result was inactive.

Consider `CCOC(=O)c1ccccc1C(=O)OCC`, for which the result was inactive.

As to `ClC1=C(Cl)C2(Cl)C3C(Cl)C(Cl)CC3C1(Cl)C2(Cl)Cl` (centres undefined), the result was inactive.

With `OCC1CO1` (centres undefined), the outcome was inactive.

Turning to `CN(C)C(=O)Cl`, the compound was called inactive.

As to `CCCN(CCC)c1c([N+](=O)[O-])cc(C(C)C)cc1[N+](=O)[O-]`, the outcome was inactive.

`c1ccc2c(c1)Nc1ccccc1S2`: the compound was called inactive.

As to `c1nc[nH]n1`, the result was inactive.

For `O=P(Oc1ccccc1)(Oc1ccccc1)Oc1ccccc1`, the call was inactive.

As for `CCCCc1ccccc1`, the call was inactive.

Consider `O=C(O)C(Cl)Cl`, for which the call was inactive.

Test system in the next assay: not listed separately
The experiment in a line: CCTE_Padilla_ZF_144hpf_TERATOSCORE: (Legacy) CCTE's 144 Hour Post-fertilization zebrafish Assay Teratoscore, Padilla Lab (AID 2283679; active = hit-call score of the fitted dose curve at least 0.9, where 1 is the maximum; inactive = score below 0.9;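 as to AC50: zebrafish embryos with chorions exposed by immersion from 6-8 hpf to 5 dpf with daily renewal; teratogenicity score from eye scoring of death hatching and malformations at 144 hpf; higher score means more developmental defects relative to DMSO baseline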). Put shortly: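 Larvae scored by eye at 144 hpf for death, hatching and malformations after a day in clean Hanks'. Before that, daily-renewed exposure at 80 uM (0.4% DMSO, 26C) from roughly 6-8 hpf through 5 dpf, 4 embryos per chemical.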
As for `CCCCN(CCCC)SN(C)C(=O)Oc1cccc2c1OC(C)(C)C2`, the AC50 is 6.04 µM (active).

For the compound `[N-]=[N+]=[N-]`, the result was inactive.

As for `CCNc1nc(Cl)nc(NC(C)(C)C)n1`, the outcome was inactive.

On to `ClC1=C(Cl)C2(Cl)C3C(Cl)C(Cl)CC3C1(Cl)C2(Cl)Cl` (centres undefined), for which the AC50 is 9.16 µM (active).

For `CCCN(CCC)c1c([N+](=O)[O-])cc(C(C)C)cc1[N+](=O)[O-]`, the half-maximal activity concentration (AC50) was 16.2 µM (active).

For the compound `c1ccc2c(c1)Nc1ccccc1S2`, the AC50 is 14.2 µM (active).

On to `O=P(Oc1ccccc1)(Oc1ccccc1)Oc1ccccc1`, for which the AC50 is 6.17 µM (active).

Take `O=C(O)C(Cl)Cl`: the outcome was inactive.

The values above are taken from PubChem BioAssay (EPA / NIEHS).
